A selection: hits, their analogues and other compounds. The true share with any hit is near 3.5%.
GPR151 activ: human GPR151 activation; PathHunter beta-arrestin GPR151 cells, luminescence; activation, % at 11.2 µM; hit rate 1% among 650,000; AID 1508602; in the data active = activation above about 4.9%;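 also: 0% = median of compound wells and 100% = cells with positive control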
MITF primary: blocks human microphthalmia-associated transcription factor. O75030. AlphaScreen MITF homodimerization, bead proximity signal. inhibition, % at 2.6 µM. hit rate 0.91% among 650,000; in the data active = inhibition above about 50%;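 also: 0% = vehicle wells with protein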
TEAD-YAP inh: TEAD-YAP interaction inhibition; AID 1259422; inhibition, % at 9.12 µM; HEK-TIYL cells, TEAD-Gal4/YAP UAS-luciferase luminescence; hit rate 1.4% among 640,000; in the data active = inhibition above about 32%;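 also: 0% = median of test compound wells and 100% = reference inhibitor wells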
FBW7 activator: human FBW7 E3 ligase activation, primary screen; Q969H0; AlphaScreen FBW7–phospho-cyclin E peptide binding, activator screen; normalized activity (activation), % at 26.1 µM; hit rate 0.13% among 650,000; AID 1259310; in the data active = normalized activity above about 1.9%;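 also: purified mutant Fbw7 with reduced substrate affinity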
Target sequence (Q969H0 whole entry, looked up): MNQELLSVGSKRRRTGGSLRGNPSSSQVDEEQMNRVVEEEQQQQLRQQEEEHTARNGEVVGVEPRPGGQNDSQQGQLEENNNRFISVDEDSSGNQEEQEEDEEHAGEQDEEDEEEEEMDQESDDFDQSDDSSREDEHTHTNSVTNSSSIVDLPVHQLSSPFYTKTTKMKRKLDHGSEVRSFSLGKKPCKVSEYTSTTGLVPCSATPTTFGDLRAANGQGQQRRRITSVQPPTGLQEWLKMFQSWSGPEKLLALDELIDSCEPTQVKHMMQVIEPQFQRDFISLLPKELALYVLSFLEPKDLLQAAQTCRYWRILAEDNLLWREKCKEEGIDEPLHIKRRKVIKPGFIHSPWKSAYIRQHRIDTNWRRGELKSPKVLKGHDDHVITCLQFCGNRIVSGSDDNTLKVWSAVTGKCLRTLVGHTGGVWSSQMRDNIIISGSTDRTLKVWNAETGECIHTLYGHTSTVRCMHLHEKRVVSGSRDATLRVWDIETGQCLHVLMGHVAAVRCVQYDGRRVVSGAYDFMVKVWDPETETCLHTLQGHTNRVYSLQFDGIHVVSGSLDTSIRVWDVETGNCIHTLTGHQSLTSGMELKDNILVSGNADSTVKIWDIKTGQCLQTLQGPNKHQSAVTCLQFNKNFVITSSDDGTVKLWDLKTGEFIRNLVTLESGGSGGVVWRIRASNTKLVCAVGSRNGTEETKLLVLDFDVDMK
* = called active by the depositor.

SMILES | GPR151 activ | MITF primary | TEAD-YAP inh | FBW7 activator
CCOc1ccc(NC(=O)N2CCC(CN3CCCCCC3)CC2)cc1 | -1 | 5 | -3 | 0
Cc1nc(C)n(-c2ccc(Nc3nc(-c4cnn(C)c4)cc(N(C)C)n3)cc2)n1 | -2 | 15 | 33* | 0
COc1ccc(C(Nc2cc(C)ccn2)c2ccc3cccnc3c2O)cc1OC (stereo unspecified) | -1 | 28 | 61* | 0
c1nc2nc(Nc3ccc(N4CCOCC4)cc3)nc(Nc3ccc4c(c3)OCO4)c2[nH]1 | 0 | 21 | 45* | 1
COc1ccc(C(=O)O)cc1NC(=S)NC(=O)c1ccc(F)cc1 | 0 | -11 | -9 | 0
CCOC(=O)C1=C(C)N=c2sc(=C(C)C)c(=O)n2C1c1ccc(OC)cc1 (stereo unspecified) | -1 | 10 | 0 | 0
COc1cc(CNCCCN(C)C)ccc1OCc1ccc(F)cc1Cl | -1 | -23 | 34* | 0
C(=N\Nc1nc2ccccc2[nH]1)/c1c(-c2ccccc2)nc2ccccn12 | 0 | 9 | 15 | 0
NC(=O)c1ccc(NC(=O)C2C3C=CC(O3)C2C(=O)O)cc1 (stereo unspecified) | 0 | 16 | -3 | 1
Oc1ccc(N=Cc2ccc[nH]2)cc1N=Cc1ccc[nH]1 | 2 | 87* | -2 | 0
COc1ccc(Cc2nnc(NCc3ccco3)[nH]c2=O)cc1 | 1 | 7 | 58* | 0
COc1ccc2oc(=O)c(C(=O)Nc3ccc(C)cc3Br)cc2c1 | 1 | -1 | 1 | 0
COc1ccc(S(=O)(=O)Nc2ccc(C)c(C)c2)cc1[N+](=O)[O-] | 4 | 10 | 1 | 0
COCCOC(=O)C1=C(C)NC2=C(C(=O)CC(c3cccs3)C2)C1c1ccccc1F (stereo unspecified) | -1 | 8 | 15 | 0
Cc1c(/C=C/c2nc3ccccc3s2)cc(C#N)n1C | -3 | 19 | 73* | 0
CCOC(=O)C1=C(C)Nc2nnnn2C1c1cc(Br)c(OC)c(OC)c1 (stereo unspecified) | 1 | 3 | 53* | 1
CN(C(=O)COc1ccccc1)c1ccc(C(O)(C(F)(F)F)C(F)(F)F)cc1 | 3 | 7 | 11 | 0
CC(C)n1c(-c2ccc3[nH]ccc3c2)nc2c(NCCO)ncnc21 | 1 | 13 | -3 | 0
O=C1CC(c2ccc([N+](=O)[O-])cc2)C2=C(CC(c3ccc(F)cc3)CC2=O)N1 (stereo unspecified) | 0 | -10 | -7 | 0
O=C(CCl)NCc1c(Cl)cccc1-n1cccc1 | -1 | 4 | 35* | 0
Cc1cccc(/C=C(\C#N)C(=O)NC2CCCCC2)c1 | -1 | 6 | -3 | 0
CCOC(=O)c1ccc(N2C(=O)CC(Nc3ccc(N(C)C)cc3)C2=O)cc1 (stereo unspecified) | 0 | 6 | 11 | 0
CCN(CC)c1cc(-c2ccc(F)cc2)nc(-c2ccccn2)n1 | 1 | 58* | 53* | 0
CCN=c1scc(-c2ccccc2F)n1/N=C/c1ccc2c(c1)OCCO2 | -8 | 14 | 51* | 0
CCN(CCN(C)C)Cc1ccc(F)c(Br)c1 | -1 | 27 | 8 | 0
SMILES | GPR151 activ | MITF primary | TEAD-YAP inh | FBW7 activator
O=C(Nc1ccc(Cn2ccnc2)cc1)c1cccc(-n2cc(NC(=O)C3CCc4ccccc43)cn2)c1 (stereo unspecified) | -1 | -3 | 37* | 0
COc1ccc(N2CC(NC(=O)Nc3ccc(F)cc3F)CC2=O)cc1 (stereo unspecified) | -2 | 8 | 6 | 0
c1ccc2sc(N3CCN(c4nc5cc6c(cc5s4)OCCO6)CC3)nc2c1 | 0 | 8 | 1 | 0
O=C(O)c1ccccc1N=Nc1ccc(O)c2ncccc12 | 0 | 34 | -9 | 0
COc1ccc(S(=O)(=O)N2CCN(Cc3ccccc3Br)CC2)cc1 | -1 | 18 | 4 | 0
Cc1ccc(C2C(C(=O)c3cccs3)=C(O)C(=O)N2CCN(C)C)cc1 (stereo unspecified) | 0 | 5 | -3 | 0
CCCOc1ccc(C2NC(=O)NC(C)=C2C(=O)OCc2ccc(OC)cc2)cc1 (stereo unspecified) | -1 | -2 | 58* | 0
CC1(C)CC(N2CCCC2)=CC(=[N+]2CCCCC2)C1 | 0 | 20 | 70* | 0
CCOc1ccccc1C(=O)NC1CC(=O)N(c2ccc(C)c(C)c2)C1 (stereo unspecified) | 0 | 14 | 43* | 0
O=C(Nc1ccc2c(c1)OC(F)(F)O2)c1ccc(Cl)c([N+](=O)[O-])c1 | 0 | 10 | 34* | 0
NC(=O)CSc1nc2c(sc3ccccc32)c(=O)n1CCCC(=O)NC1CCCC1 | 0 | -20 | -2 | 0
CCc1ccccc1NC(=O)c1sc2nc3c(cc2c1N)C(=O)CC(C)(C)C3 | 0 | 6 | 3 | 0
CCOC(=O)NC(Nc1ccccc1C(=O)O)(C(F)(F)F)C(F)(F)F | 0 | 0 | 5 | 0
O=C(Nc1ccccc1)c1ccc2nc(-c3csc4ccccc34)sc2c1 | 0 | 8 | -39 | 1
CCn1c(CSCc2ccc(F)cc2)nnc1SCC(=O)Nc1nc(C)cs1 | 0 | -11 | 9 | 0
COc1cccc(C2=CC(c3cccc(F)c3)n3nnnc3N2)c1 (stereo unspecified) | -1 | -3 | 50* | 0
O=C(CN1CCC(Cn2cnc3ccccc32)CC1)Nc1nc2ccc(F)cc2s1 | 1 | 36 | 56* | 0
CCCNc1nc(-c2ccc(C(N)=O)cc2)nc2c1ncn2-c1ccccc1 | 1 | -7 | 52* | 0
O=[N+]([O-])c1cccc(-c2csc(Nc3ccc4c(c3)OCO4)n2)c1 | -1 | 26 | -21 | 0
COc1cc(Nc2nc(Nc3cc(OC)c(OC)c(OC)c3)c3ncn(-c4ccsc4)c3n2)cc(OC)c1OC | 3 | 2 | 50* | 0
O=C(Nc1cccc(C(=O)NC2CC2)c1)C(=O)Nc1ccc2c(c1)OCCO2 | 1 | 6 | 66* | 0
CCOc1ccc(Nc2c(-c3ccccc3)c(=O)c2=O)cc1 | -2 | 20 | 60* | 0
C=CCc1ccccc1OCCCCNCCCOC | 1 | 24 | 2 | 0
Cc1ccc(/C=N/NC(=O)COc2ccccc2C)cc1 | -1 | -3 | 50* | 0
CC1CCc2c(sc(NC(=O)c3ccccc3)c2C(=O)O)C1 (stereo unspecified) | -4 | 16 | 70* | 0
SMILES | GPR151 activ | MITF primary | TEAD-YAP inh | FBW7 activator
CCCN(C(=O)c1cccc(Cl)c1)C1(C(=O)Nc2ccccc2)CCN(C)CC1 | 1 | -12 | -2 | 0
CCOC(=O)Nc1ccc(Cc2ccc(NC(=O)OCC)cc2)cc1 | 1 | -4 | 33* | 0
Clc1ccc(Nc2nc3nonc3nc2Nc2ccc(Cl)cc2)cc1 | 2 | 13 | 92* | 0
O=C(Nc1ccc(Cl)cc1)Nc1ccc(S(=O)(=O)Nc2ncccn2)cc1 | -1 | -23 | -2 | 2.5*
COc1cccc(C(=O)Nc2nc3c(s2)CCC3)c1OC | -9 | -4 | 62* | 0
O=C(c1ccccc1)c1ccc(NC(=O)c2c(O)c3ccccc3[nH]c2=O)cc1 | 0 | 7 | 5 | 0
COc1ccc(Br)cc1C(=O)N/N=C/c1cccc(OC)c1O | 1 | 10 | 22 | 0
CCOC(=O)C1CCCN(c2cc(Nc3ccc4c(c3)OCCO4)c3c4c(onc24)-c2ccccc2C3=O)C1 (stereo unspecified) | 0 | 4 | 38* | 0
